In the library only some 5.2% were active in any assay of this set; here they are far more common.
Sfp inh = blocks B. subtilis Sfp PPTase activity; Potency, µM, for inactives: largest response in the series, negative = inhibition, actives largely listed as inhibitors; Q9F4F7; actives 3.5% (n = 310,000); AID 1490; Biochemical Sfp PPTase activity, qHTS;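 also: the enzyme is Sfp with the accession as filed and its product quenches rhodamine fluorescence; 0% = enzyme reaction without inhibitor and -100% = no enzyme wells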
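Reaction rates are the 30-min fluorescence difference (ex 525, em 598 nm) in wells containing 15 nM Sfp, 5 uM rhodamine-CoA and 12.5 uM BHQ-2-YbbR at pH 7.6 with 10 mM MgCl2.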
TrxR1 inh = rat TrxR1 inhibition; O89049; recombinant rTrxR1, NADPH fluorescence consumption, selenite substrate; Potency, µM (top dose mostly 114 µM), for the others: at the top dose activity change, negative = inhibition, usual class: inhibitors; actives 1% (n = 390,000); AID 588453; also: nearly all actives have a fitted effect of over 65% in size
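Rat TrxR1 (90 nM in the dispensed reagent) was pre-reduced with 400 uM NADPH for 5 min at room temperature, then incubated with compound for 15 min. After 400 uM selenite was added, NADPH fluorescence (Ex 340/Em 450 nm) was followed for 8 min.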
PLK1 PBD block = blocks phosphopeptide binding to human PLK1 polo-box domain; P53350; Plk1 PBD binding of FITC phosphopeptide, fluorescence polarization; Potency, µM, for the others: max response, negative = inhibition, hits mostly inhibitors; actives 2.8% (n = 360,000); also: series mostly up to about 57 µM; nearly all actives have a fitted effect of over 65% in size
IDH1 R132H inh = human IDH1 R132H inhibition | O75874 | IDH1-R132H enzyme, NADPH consumption, diaphorase/resazurin fluorescence | Potency, µM (doses to about 76.6 µM), for inactives: at the highest dose activity change, negative = inhibition, hits mostly inhibitors | actives 0.093% (n = 390,000) | AID 602179; also: nearly all actives have a fitted effect of over 65% in size
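IDH1-R132H (0.5 ug/mL) preincubated 30 min with compound, then NADPH (0.016 mM) and alpha-KG (2 mM) added; 80 min at RT, pH 7.5. Remaining NADPH coupled via diaphorase/resazurin to fluorescence (540/590 nm); concentration-response curves normalized to no-enzyme control.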
TrxR1 substrate = substrates of rat thioredoxin reductase 1; AID 588456; O89049; Potency, µM (titrated, usually from 114 µM), without a hit: at the highest dose activity change, negative = substrate turnover; actives 0.01% (n = 390,000); purified TrxR1 substrate turnover, NADPH consumption readout; also: nearly all actives have a fitted effect of over 50% in size
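Rat TrxR1, dispensed at 90 nM, was prereduced with 400 uM NADPH (final) for 5 min at ~22 deg C, then incubated with compound 15 min before 400 uM selenite. A first-read NADPH fluorescence drop versus no-compound background flagged substrates.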
VDR inhibitor = blocks the human vitamin D receptor; AID 504847; actives 0.93% (n = 400,000); Potency, µM, for inactives: max response, negative = inhibition, hits mostly inhibitors; P11473; VDR-SRC2-3 peptide fluorescence polarization, 2 h
Target sequence (P11473 whole entry, looked up): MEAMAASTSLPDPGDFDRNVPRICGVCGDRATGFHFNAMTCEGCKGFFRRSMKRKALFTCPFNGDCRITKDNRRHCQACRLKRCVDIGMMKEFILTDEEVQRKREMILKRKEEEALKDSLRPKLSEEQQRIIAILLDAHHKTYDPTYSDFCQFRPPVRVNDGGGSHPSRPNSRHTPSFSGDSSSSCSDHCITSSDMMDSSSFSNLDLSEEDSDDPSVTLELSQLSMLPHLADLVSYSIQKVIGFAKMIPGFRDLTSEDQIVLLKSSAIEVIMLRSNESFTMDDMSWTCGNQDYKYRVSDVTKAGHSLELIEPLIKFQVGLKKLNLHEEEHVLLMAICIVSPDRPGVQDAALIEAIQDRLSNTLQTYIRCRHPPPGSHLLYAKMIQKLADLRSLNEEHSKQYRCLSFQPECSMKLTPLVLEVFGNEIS
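VDR–SRC2-3 interaction, FP format. Cmpds 23 nl via pintool, brief spin, 2 h ambient incubation.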
* marks the source's active call; other numbers are inactive results; ? = inconclusive; nt = no result given; [ ] = dose if it differs, or a comment. Calls follow the shape of the dose curve; as a rule, active = well fitted curve in the direction sought with a large enough effect; inconclusive = small, poorly fitted or top-dose-only effect, or another doubt; inactive = no such curve, though single readings can be large; an effect the other way counts as inactive or inconclusive. Unless noted, % is scaled to controls: 0 for no effect and ±100 for the full control effect; potency is read from the fitted curve at half-maximal effect.

SMILES	Sfp inh	TrxR1 inh	PLK1 PBD block	IDH1 R132H inh	TrxR1 substrate	VDR inhibitor
c1csc(-c2noc(COc3ccc4c(c3)CCCC4)n2)c1	45µM*	2%	0%	8%	-5%	7%
O=C(CN1CCOCC1)Nc1nc(-c2ccc3c(c2)CCN3S(=O)(=O)c2ccccc2)cs1	-12%	5%	0%	3%	-3%	-5%
CCN1C(c2ccccc2)=C(c2ccccc2)S/C1=C\C=C1/SC(=S)N(C)C1=O	nt	6%[57.1 µM]	-20%	0%	10%[57.1 µM]	-24%
COC(=O)C(C(=O)OC)C1c2ccccc2C=C(C)N1C(=O)OC (stereo not drawn)	8%	nt	nt	nt	nt	nt
CC(C)(C)C(=O)c1sc2nc(-c3cccs3)cc(C(F)(F)F)c2c1N	22µM*	-12%	-29%	7%	2%	?
CC(C)(C)n1cnc2cc(NCc3ccc(Br)cc3)ccc21	-14%	12%	21µM*	4%	-5%	?
Cc1cc2cc(CN(Cc3ccco3)S(=O)(=O)c3c(C)ccc4nsnc34)c(=O)[nH]c2cc1C	50µM*	?	-3%	-5%	2%[57.1 µM]	11%
COc1ccc(CNC(=O)c2ccc3c(c2)N(C)CCS3)cc1	2%	68%	-4%	4%	76%[57.1 µM]	-15%
COc1cccc(CNC(=O)CNS(=O)(=O)c2ccc3nc(C)sc3c2)c1	nt	-1%	nt	nt	-1%	1%
O=[N+]([O-])c1cccc(NC(=S)NCc2ccncc2)c1	13µM*	-9%	-11%	-2%	0%	-27%
Cn1c(=O)c(=O)n(C)c2cc(N3CCOCC3)c(NS(=O)(=O)c3ccc(F)c(Cl)c3)cc21	10%	9%	-14%	-8%	-3%	-25%
CC1CCN(S(=O)(=O)N2CCCC(C(=O)NCc3ccc(F)cc3)C2)CC1 (stereo not drawn)	5%	20%	27µM*	5%	6%	79µM*
O=S(=O)(c1cccs1)N1CCN(c2nc(-c3cccs3)nc3ccccc23)CC1	nt	-20%	nt	nt	-2%	-2%
CCOc1ccc(CN(CCc2ccc3c(c2)OCO3)Cc2cc(OC)cc(OC)c2)cc1	nt	7%	nt	1%	6%	-15%
Cc1cc(NC(=O)c2cc(-c3ccc(Cl)cc3)on2)nn1Cc1ccc(Cl)cc1	nt	37%	nt	0%	8%	-19%
O=C(c1ccc(-c2cccc(Cl)c2Cl)o1)N1CCOCC1	79µM*	?	-14%	14%	-2%	-9%
C=CCOc1c(OC)cc(/C=N/Nc2cccc(C(=O)O)c2)c(Br)c1Br	-4%	-30%	30µM*	5%	-13%	?
Cc1ccc(C2NC(=O)CCC2[N+](=O)[O-])cc1 (stereo not drawn)	5%	16%[57.1 µM]	19µM*	-3%	-2%[57.1 µM]	?
Fc1ccc(-[n+]2nc(Nc3ccccc3)sc2-c2cccc(Cl)c2Cl)cc1	1%	-18%	?	-1%	-10%	-26%
COc1cccc(C2/C(=C(/O)c3ccc4c(c3)CC(C)O4)C(=O)C(=O)N2CCCn2ccnc2)c1 (stereo not drawn)	8%	-4%	-10%	-8%	-11%	8%
Cc1nn(-c2ccccn2)c2c1-c1nc(N3CCOCC3)ncc1CC2	45µM*	-7%	-11%	4%	110%	-6%
C#CCNC(=O)C1=C[C@@H](C)[C@H](CCCO)[C@@H](OCC)O1	nt	18µM*	-16%	4%	-2%[57.1 µM]	-21%
COc1ccc(C2C3C=CCC(C)C3C(=O)N2Cc2ccccc2)cc1Cl (stereo not drawn)	-15%	-7%	nt	nt	0%	?
CCN(Cc1ccccc1)C(=O)C1CCN(CC2CC=CCC2)CC1 (stereo not drawn)	9%	-12%	2%	3%	-6%	-11%
COc1ccc(N2CCN(c3c4c(nc5nncn35)CCC4)CC2)cc1	nt	9%	nt	nt	-2%	13%
CC1=C(C(=O)Nc2ccccc2)C(c2ccc(C)o2)n2c(s/c(=C\c3ccco3)c2=O)=N1 (stereo not drawn)	50µM*	?	0%	2%	-17%	18%
CCC(=O)N1CCC1(C)C(=O)Nc1cc(-c2ccccc2)nn1C (stereo not drawn)	nt	nt	-2%	nt	nt	nt
COC(=O)[C@@]1(Cc2ccc(F)cc2)[C@H]2c3cc(C(=O)N(C)C)n(CCCNc4ccc(C(F)(F)F)cc4Cl)c3C[C@H]2CN1C(=O)c1ccccc1	21%	nt	nt	nt	nt	nt

Screening results: PubChem, National Center for Advancing Translational Sciences (NCATS)
